Inconclusive results are not listed. Activity calls are given as the source filed them. Rule for the calls: active = hit-call score of the fitted dose curve at least 0.9, where 1 is the maximum; inconclusive = response in the unintended direction; inactive = score below 0.9.
experiment: ACEA_ER_AUC_viability: ACEA Biosciences xCELLigence Real-Time Cell Analysis on Estrogen Receptor Agonism for Viability (AID 2283782);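 note: continuous compound exposure with impedance area under curve over 80 h; hit means loss of impedance signal meaning reduced cell growth or viability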
Method: ACEA_ER is a cell-based, single-readout assay that uses T47D, a human breast cell line, with measurements taken at 80 hours after chemical dosing in a 96-well plate, although TO2 (mc0.srcf) used a 384-well plate. Differences in plate size can be ignored given data normalization.ACEA_ER_AUC_viability is one of two assay component(s) measured or calculated from the ACEA_ER assay. It is designed to make measurements of real-time cell-growth kinetics, a form of growth reporter, as detected with electrical impedance signals by Real-Time Cell Electrode Sensor (RT-CES) technology.Data from the assay component ACEA_ER_AUC_viability was analyzed in the positive analysis fitting direction relative to DMSO as the negative control and baseline of activity. Using a type of growth reporter, loss-of-signal activity can be used to understand changes in the viability. Furthermore, this assay endpoint can be referred to as a secondary readout, because this assay has produced multiple assay endpoints where this one serves a viability function. To generalize the intended target to other relatable targets, this assay endpoint is annotated to the cell cycle intended target family, where the subfamily is cytotoxicity.
The xCELLigence system Multi-E-Plate stations were used to measure the time-dependent response to chemicals. Each compound was tested in an eight-point, 1:4 serial dilution series starting at a maximum final concentration of 100 uM. A maximum starting concentration of 0.5% DMSO was present in the 100 uM chemical samples and was diluted along with the test article dilution series. The screen was performed in biological duplicate using two separate, 96-well, E-Plates 96 for each dilution series (n = 2). Positive controls (MG132 and E2) and a negative control (assay media) were tested in quadruplicate on each testing plate. Then, 0.5% and 0.125% DMSO were tested in duplicates in each plate to serve as solvent controls for the 2 highest concentrations of testing compounds: 100 uM and 25 uM. Reference compounds were tested with 8 concentrations with 1:5 serial dilutions. All screening was carried out by ACEA Biosciences, Inc. (San Diego, CA). T-47D cells purchased from ATCC were maintained in RPMI1640 media supplemented with 10% characterized fetal bovine serum (FBS). Before screening, T-47D cells were preconditioned in assay medium: phenol red-free RPMI1640 supplemented with 10% charcoal-stripped FBS. Cells were then detached and seeded in E-Plates 96 in assay medium. After overnight monitoring of growth once every hour, compounds were added to […] cells and remained in the medium until the end of the experiment. Cellular responses were then recorded once every 5 min for the first 5 h, and once every hour for an additional 100 h.

Row | SMILES | outcome | AC50
1 | CN1CCN(C)CC1 | inactive | 
2 | CC(C)(C)C1CCC(=O)CC1 | inactive | 
3 | CCOC(=O)[C@H](O)[C@@H](O)C(=O)OCC |  | 50 µM (active)
4 | C=CC(=O)OCC(C)OCC(C)OCC(C)OC(=O)C=C (stereo not given) |  | 21.3 µM (active)
5 | CCC(C)(O)CCCC(C)C (stereo not given) | inactive | 
6 | CCN1CN(CC)CN(CC)C1 |  | 66.4 µM (active)
7 | O=C1c2ccccc2C(=O)c2cc(S(=O)(=O)O)ccc21 | inactive | 
8 | C=C(C)C(=O)OCC(O)COc1ccc(C(C)(C)c2ccc(OCC(O)COC(=O)C(=C)C)cc2)cc1 (stereo not given) |  | 30.3 µM (active)
9 | O=C(C=Cc1ccccc1)OCCc1ccccc1 |  | 58 µM (active)
10 | O=C(OCCc1ccccc1)c1ccccc1 |  | 85.9 µM (active)
11 | CCCCCCCC(=O)OCC | inactive | 
12 | C=CC(=O)OCCCCCCCC(C)C | inactive | 
13 | CCNc1nc(NC(C)(C)C)nc(OC)n1 |  | 26.2 µM (active)
14 | CC(C)CC(=O)OCc1ccccc1 |  | 50 µM (active)
15 | C=CC(=O)NCOCCCC | inactive | 
16 | [Cl][Eu]([Cl])[Cl] | inactive | 
17 | CCCCCCCCCCCC(C)=O |  | 66.7 µM (active)
18 | OCCCc1ccccc1 | inactive | 
19 | CCCCCCCCCCCCc1ccc(O)cc1 |  | 20 µM (active)
20 | [Cl][Sc]([Cl])[Cl] | inactive | 

Row | SMILES | outcome | AC50
21 | CCCC1CCCC(=O)O1 (stereo not given) | inactive | 
22 | CCOB(OCC)OCC | inactive | 
23 | CCCCCCCCCCCCCc1ccccc1 | inactive | 
24 | Nc1ccnc(=O)[nH]1 | inactive | 
25 | CC/C=C\C/C=C\C/C=C\CCCCCCCC(=O)OC | inactive | 
26 | CCCCCCCCC(CO)CCCCCC (stereo not given) |  | 33.9 µM (active)
27 | CC(c1cc(C(C)(C)C)cc(C(C)(C)C)c1O)c1cc(C(C)(C)C)cc(C(C)(C)C)c1O | inactive | 
28 | CCCCCCCCCCCC(=O)N(C)CC(=O)O | inactive | 
29 | CCCCc1ccc(Cl)cc1 | inactive | 
30 | CC(C)CCOCc1ccccc1 | inactive | 
31 | CCCCCC(=O)OCC | inactive | 
32 | CC(C)c1cc(C(C)C)cc(C(C)C)c1 | inactive | 
33 | C=CCNCC=C |  | 50.5 µM (active)
34 | CC(=O)C(C)C | inactive | 
35 | Nc1nc(N)nc(-c2ccccc2)n1 | inactive | 
36 | N#CC1(N)CCCCC1 | inactive | 
37 | CC1(C)[C@@H]2CC[C@@]1(C)C(=O)C2 | inactive | 
38 | C=CC(=O)OCCCCCCOC(=O)C=C |  | 85.3 µM (active)
39 | CC1=CC(C)C(C=O)CC1 (stereo not given) | inactive | 
40 | N#Cc1ccc(C(c2ccc(C#N)cc2)n2cncn2)cc1 | inactive | 
